Measured values taken from PMC12136788.
Numbering of substitutions follows the chain as printed. In all, about 24,000 sequences were measured (“enrichment r”: median about 0.99, highest 2% from about 3.7 on). The list comes from a sample in which the highest values are over-represented; it also holds similar and randomly drawn sequences.

B1: chr14:35505469:35505470:+_ENSMUSG00000041408_ENSMUST00000048263|mus_hu|motif|central (ssRNA)
RNA: GGGAGUUCUACAGUCCGACGAUCCUGUAUGGUAACAUUACAAACUGACAAGCAAGAUGGAUGUAAAACAGUGUAAUCUCGGGUCCGUCCAACUGUCCCUCUAAAACUGGUCCCACAACUUACACCCCCUUUCUUUGCCUGAUUCAACAGAGGAUUGAGCAUCA
B2: chr6:72561926:72561927:-_ENSMUSG00000056429_ENSMUST00000070524|mus_mus|motif|central (ssRNA)
RNA: GGGAGUUCUACAGUCCGACGAUCGUAAAUAAAACAUCACCAGAGGAGAGUGUCAUCAAAGUGCCGGUGCAAAACCUGAAGCGGUCCCAUCUCUGCCAGCCCAGACUUGCCACCAAACCCCAGAGGAGGUCACAGUCUUUUCAUCAACAGAGGAUUGAGCAUCA
B3: chr2:153237265:153237266:-_ENSMUSG00000061411_ENSMUST00000109784|mus_mus|mus_mus_mus_hu_False|1_8 (ssRNA)
RNA: GGGAGUUCUACAGUCCGACGAUCAAAAAAAAAAAAAAAAAAGUGUCCUUGUGCCCAAAGUCUCAGGUGCUUGGAGUGUGGCUAGAAACAGCUCUUUUGGAUCCCACCUCUUUCAAAAACAAAAUGUCCAACUGGUGAGGCAGGCAACAGAGGAUUGAGCAUCA
B4: chr2:153237265:153237266:-_ENSMUSG00000061411_ENSMUST00000109784|mus_mus|mus_mus_mus_hu_False|8_78 (ssRNA)
RNA: B3 RNA with G66A, A137G, G138A, C140G, A141C, G142A
B5: chr2:153237265:153237266:-_ENSMUSG00000061411_ENSMUST00000109784|mus_mus|mus_mus_mus_hu_False|8_28 (ssRNA)
RNA: B3 RNA with A115G, A137G, G138A, C140G, A141C, G142A
B6: chr2:153237265:153237266:-_ENSMUSG00000061411_ENSMUST00000109784|mus_mus|mus_mus_mus_hu_False|8_58 (ssRNA)
RNA: B3 RNA with U78C, G79A, A137G, G138A, C140G, A141C, G142A
B7: 130210676_130211900_346_CDS_ENSG00000197958_ENST00000361436|human|control|control (ssRNA)
RNA: GGGAGUUCUACAGUCCGACGAUCAAAAGUGAUAUUCCCACUGUGUUUAAUGUUUUUCUGUUUCUUUCUGUCUCUUGGUGGUUCCUUGAGGGCUUUGAUGAUCAGGGCAGAGGCAGAAGGCACCACCUCAAUCUGGGCCUGUCUCAACAGAGGAUUGAGCAUCA
B8: 26295160_26295280_2512_CDS_ENSMUSG00000026924_ENSMUST00000091252|mouse|control|control (ssRNA)
RNA: GGGAGUUCUACAGUCCGACGAUCUCCCUUUUCUGGAUGAUGAACAACCUCUGAAGGUUUUGGUUUUACAGGAACAUAAAGUGCAGGGGCAGCAGGGGCUAGAAGGACAUUGCCACCAAAAUCUGGCAGCUCAUUUUGUGCCCACAACAGAGGAUUGAGCAUCA
B9: chr8:80553714:80553715:+_ENSG00000104435_ENST00000220876|hu_mus|FALSE|FALSE (ssRNA)
RNA: GGGAGUUCUACAGUCCGACGAUCAGCCUCCAGCUUUUUCUGAAUCUCCUCCAGAGACAGGUCUUUCUUCUUUGGAGAAGCUAGAGUUCGUGGAGCUUCUGAGAUGGGAGAUGGUGGCUUCAAGAUCAGCUCAAAAGCCUGGCCCAACAGAGGAUUGAGCAUCA
B10: 1003750_1005305_5821_CDS_ENSG00000060237_ENST00000535572|human|control|control (ssRNA)
RNA: GGGAGUUCUACAGUCCGACGAUCAUGAACAGACUUUGCAUCUUCUGACUUAUUUUUACCCUCUUUCUGGGCACCGUCUGCUGCAACAGAAACCUGAAAUCGUCCCAUCUUAAAAACACCAGCUCCUGAACUAGUUGCUAGGACCAACAGAGGAUUGAGCAUCA
B11: 9430860_9430980_9933_3pUTR_ENSMUSG00000040209_ENSMUST00000041124|mouse|control|control (ssRNA)
RNA: GGGAGUUCUACAGUCCGACGAUCUUUAAAAAGAACCAACUACUAUUUGACUCUAACCCAAUCCUUCAGUAUCUGGUAUGCGCUUUGUUUUUUCCCUUGCUAACACUAGGCCCUUUCUGUGCACUGCCAGCCAAGCACAGGCAGCAACAGAGGAUUGAGCAUCA
B12: 93812015_93812135_631_5pUTR_ENSG00000117505_ENST00000370272|human|control|control (ssRNA)
RNA: GGGAGUUCUACAGUCCGACGAUCGAUUUCUCAAAAAGUCGCCCUCGGAGAGUGAUCCCGGGGGGUGCUUUGCGAAGAGGGUGCAGAAAAUGAACGGAGGAGCAGCUGGCUUGAGGGCUGGGAACACUCGCGUGUGUGAGAGAUCAACAGAGGAUUGAGCAUCA
B13: chr5:128448638:128448639:+_ENSG00000066583_ENST00000173527|hu_mus|hu_hu_hu_mus_False|28_28 (ssRNA)
RNA: GGGAGUUCUACAGUCCGACGAUCGGCACUCGCCUUAAUUAGGUUCUGAAUUUCCUUGAACUUCGGGUGGUCUUUGUCAGCCACCAGCUGUAGGAGGACAGCCUCACUCGUGGUCACGAUGAUCCCAGUGCGGGCAAGACGCUCCAACAGAGGAUUGAGCAUCA
B14: chr15:12740188:12740189:-_ENSMUSG00000022195_ENSMUST00000057256|mus_hu|FALSE|FALSE (ssRNA)
RNA: GGGAGUUCUACAGUCCGACGAUCAUAAAUGAAGUAUGAAUGAAUCUCAUACAGCUCAACAGACCUGGGGGAAAAGUGAAGACAAACAAACAAACAAACAAAAAAAAAAACAAAACCCUAAAAAAUACUUAAGGAAGACAGAUACAACAGAGGAUUGAGCAUCA
B15: 176792147_176792267_4022_3pUTR_ENSG00000144320_ENST00000272748|human|control|control (ssRNA)
RNA: GGGAGUUCUACAGUCCGACGAUCACAUGAUAGGGAGUAAAAGGCAGAGGCCAGCUUCAGAUGGGGAGUUUGGGAAGGCAUCUCUCUGAGGAGGCAAAAUUUAAGCUGAAAUCUGAGGCAGGAAAGGGCAUGGUCAGAGAACUGCAACAGAGGAUUGAGCAUCA
B16: chr10:60895279:60895280:-_ENSMUSG00000020091_ENSMUST00000020288|mus_mus|FALSE|FALSE (ssRNA)
RNA: GGGAGUUCUACAGUCCGACGAUCACUGGAAGAUGUUUUGUUAAAAAAGUUGUAGUUCAAAAUUGUACUGAAAACUUAUCUAAAAAUAGGUCUGUAGUCAUCUUAAAAAUAAAAGGUCUCUCCUCUGAUAAGGAGAGACUGAUACAACAGAGGAUUGAGCAUCA
B17: chr2:47635579:47635580:+_ENSG00000095002_ENST00000543555|hu_hu|motif|central (ssRNA)
RNA: GGGAGUUCUACAGUCCGACGAUCACUCUAUACUGACGAACCAGAAGAAGAUCUUUUACAAAAGAUUCAAAAUUCAUUUUACGGAGCACAACACUCUGCAGAUUCUUUGCUCCUGCCGGCCCCAUGUACUUGAUCACCCCCUGGCAACAGAGGAUUGAGCAUCA
B18: chr4:117881997:117881998:-_ENSMUSG00000033295_ENSMUST00000150096|mus_hu|FALSE|FALSE (ssRNA)
RNA: GGGAGUUCUACAGUCCGACGAUCCAGAAGUCAUACAAAAUAAGGAUCCAAAGUGAACUCAAGAAAAAAAAAAACAAAACAAAAUAAACCCCAACCCCUACAGUGGCCCAUUCUGCAGAUACGGAUUCGCGAAAGGAAAAAUCACAACAGAGGAUUGAGCAUCA
B19: chr9:15453159:15453160:+_ENSG00000164975_ENST00000490969|hu_hu|FALSE|FALSE (ssRNA)
RNA: GGGAGUUCUACAGUCCGACGAUCAUGAUGCACAAGCCUUAUGUCAGUAAUGACAAUGACAUGUUCACAGUCUCCCUGAUGACAGUAUAAGUAAGGAAAACCCAGUUUAAUACACAAGUCAUUGAAGGUGAAAUCUUCCAUUCUCAACAGAGGAUUGAGCAUCA
B20: chr4:103718443:103718444:-_ENSG00000109332_ENST00000394803|perfect_dup|FALSE|FALSE (ssRNA)
RNA: GGGAGUUCUACAGUCCGACGAUCAAAGCUGGAAGAACUUAAGUCUUCUCAGAUGAGCAUGUGAAUGAAUGGAGGGAGGUAAACAAAAAAUAAAAUUAAAAAAGAUGAGGUCUGAUAGGGGAGCAGCCGGAUAAGAAAAUCAAACAACAGAGGAUUGAGCAUCA
B21: chr6:48548902:48548903:+_ENSMUSG00000052751_ENSMUST00000163452|mus_mus|FALSE|FALSE (ssRNA)
RNA: GGGAGUUCUACAGUCCGACGAUCAAGGAACAAAACAAGACCCAGUAGGCAGAAGUCAUAGGAAAGCAGAAUCCAAUCACUAUAAGUAAGAAAUGUCUAACAAUUAGACUCGCCCUACGAUAGAAGUAGUGCCUUCUGGAGGUACAACAGAGGAUUGAGCAUCA
B22: 54500970_54501090_1431_3pUTR_ENSMUSG00000039156_ENSMUST00000071083|mouse|control|control (ssRNA)
RNA: GGGAGUUCUACAGUCCGACGAUCAGCUGCAUCUCAGCAUUUUGCCUCUUAAUAUUGUAGUACUGUACUUCAACUUCGUGUGUUAGCUGAAGCCAUUUCUGUAGUGCGUCAGGGACAGACCAGCUGCUUCUCAGUUCAAACUCCCAACAGAGGAUUGAGCAUCA

Biological target: T1, UNK ZnF1-3 (human, UniProt Q9C0B0 31-174)
T1 sequence: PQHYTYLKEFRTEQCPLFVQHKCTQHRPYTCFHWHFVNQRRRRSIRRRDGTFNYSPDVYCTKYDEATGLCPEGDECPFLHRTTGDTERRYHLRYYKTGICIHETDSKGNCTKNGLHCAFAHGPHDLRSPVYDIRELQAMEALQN
Experiment: nsRBNS (natural sequence RNA bind-n-seq); RBNS binding buffer (assumed for nsRBNS): 25 mM Tris pH 7.5, 150 mM KCl, 3 mM MgCl2, 0.01% Triton X-100, 500 ug/ml BSA, 20 U/ml SUPERase-In, 4 C; UNK is unkempt and MSI1 is Musashi-1; names of the RNAs are library labels; protein concentration not given here; high values mean tight binding

Binder	binding signal
B1	1.1 enrichment R
B2	3.38 enrichment R
B3	4.46 enrichment R
B4	4.8 enrichment R
B5	3.73 enrichment R
B6	3.36 enrichment R
B7	0.682 enrichment R
B8	1.58 enrichment R
B9	0.56 enrichment R
B10	1.34 enrichment R
B11	0.957 enrichment R
B12	1.73 enrichment R
B13	0.734 enrichment R
B14	6.86 enrichment R
B15	3.56 enrichment R
B16	0.617 enrichment R
B17	1.41 enrichment R
B18	7.45 enrichment R
B19	1.02 enrichment R
B20	21.1 enrichment R
B21	2.2 enrichment R
B22	1.01 enrichment R
